ROMK mod: modulators of human ROMK potassium channel | P48048 | Tet-inducible ROMK, thallium flux fluorescence; actives lie on both sides | B-score at 10 µM | 130,000 compounds, 2% hits | AID 1918;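 active means signal ratio slope over the read window, or its plate-corrected B-score, at least 3 SD from the plate mean, either direction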;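 further: B-score of the F/F0 ratio slope over 7 to 12 s after thallium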
WT yeast gro inh: growth inhibition of WT yeast, mitochondrial fusion screen. mitochondrial fusion phenotypic screen, WT strain. inhibition, % at 10 µM. 190,000 compounds, 2.1% hits; in the data active means inhibition above about 58%; tested in S. cerevisiae
Cl transport mod: KCC2 (human) Cl- transport modulation; Q9H2X9; KCC2 cells, thallium flux FluoZin-2 fluorescence; B-score of Tl+ flux slope (higher = more flux/activation; lower = inhibition) at 10 µM; 190,000 compounds, 2.2% hits; AID 1456;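 active means thallium flux slope and its plate-corrected score both differing from the plate sample mean at a set confidence after two filtering rounds, in either direction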;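 further: slope of fluorescence scaled to starting intensity during 10 to 20 s after thallium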
Insulin prom up: MIN6 insulin promoter up-regulation. 190,000 compounds, 0.3% hits. z-score at 5 µM. AID 1625. MIN6 insulin promoter-GFP reporter, high-content imaging; stronger effect = higher value;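 active means z-score above 3 at 5 µM with at least 500 cells counted in the well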
Insulin prom inh: TRM-6 insulin promoter activity inhibition | TRM-6 cells (human fetal islet line), insulin promoter-eGFP reporter, imaging; reporter expression induced with tamoxifen | inhibition, % at 2 µM | 130,000 compounds, 0.9% hits | AID 1273;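 active means inhibition above the mean plus 3 SD, with well images judged a real hit on visual review, cut at about 60% in these data, passing the limit was not always enough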
L major viab: Leishmania major promastigote growth inhibition; Leishmania major promastigotes, resazurin fluorescence viability; inhibition, % at 10 µM; 200,000 compounds, 9% hits; AID 1063; in the data active means inhibition above about 50%;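 further: promastigotes grown with compound for 44 hours at 28 °C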
Active calls of the source: *; x = no result given. Most compounds without a hit are left out; they make up all but 12% or so of the library.

SMILES	ROMK mod	WT yeast gro inh	Cl transport mod	Insulin prom up	Insulin prom inh	L major viab
C/C(=N\NC(=O)c1ccc(Cn2cc(Br)cn2)o1)c1cccc(NC(=O)C(C)C)c1	0.27	-5	-1.8	0.3	-33	90*
COc1cc(NC(=O)c2ccc([N+](=O)[O-])o2)ccc1NC(=O)c1cccs1	0.046	95*	-0.66	-0.64	-209	100*
c1ccc(Oc2nnc(-c3cccs3)c3ccccc23)cc1	0.39	-11	0.36	0.32	23	1
CC1CN(S(=O)(=O)c2ccccc2)CC(C)O1 (stereo not drawn)	x	16	x	0.95	-32	0
CN(C)CCNC(=O)COc1ccc(Cl)cc1Cl	-0.037	-21	0.51	0.05	0	0
Cc1ccc(Nc2nc3nonc3[nH]c2=O)cc1Cl	2.5	64*	-4.6	x	0	4
COc1ccc(-c2cc(N)n(S(=O)(=O)c3ccc(F)cc3)n2)cc1OC	x	1	x	1.2	x	51*
CN1CCN(C2=C(Cl)C(=O)N(C3CCCCC3)C2=O)CC1	-0.18	-2	-0.03	-0.86	x	95*
CNC(=S)NNC(=O)CSCc1c(Cl)cccc1Cl	x	x	0.06	0.75	x	x
N=c1c2c3c(sc2ncn1Cc1ccccc1)CCCC3	x	-22	-0.4	-0.68	22	92*
Nc1ccnn1Cc1cccs1	x	4	2.1	1	x	-7
Cc1cccnc1NC(=O)c1ccc([N+](=O)[O-])o1	0.14	-4	-0.022	-0.63	-21	77*
O=C(NCCc1c[nH]c2ccccc12)C(=O)NCC1OCCN1S(=O)(=O)c1ccc(F)cc1 (stereo not drawn)	-1.8	-5	-1.1	-0.02	-48	11
COC(=O)c1ccc(NC(=O)CCN2CCN(Cc3ccccc3)CC2)cc1	x	-19	-1.9	x	50	75*
Cc1ccc(CNC(=O)C2CCCN(C(=O)N(C)C)C2)cc1 (stereo not drawn)	1.5	1	0.28	-0.65	-41	86*
COC(=O)c1cc(=O)nc2sc(-c3ccc(F)cc3)nn12	x	18	x	0.86	x	-6
CC1CCCCN1C(=O)CSc1nc2cc3c(cc2c(=O)n1Cc1ccc2c(c1)OCO2)OCO3 (stereo not drawn)	-0.069	3	-0.33	-1.9	-48	54*
Cc1nn(-c2ccccc2)c(N2CCCC2)c1/C=N/Nc1ccc(S(=O)(=O)Nc2ccccc2)cc1[N+](=O)[O-]	x	2	0.049	-0.63	67	97*
Cc1ccc(S(=O)(=O)N2c3ccccc3-c3c(ssc3=S)C2(C)C)cc1	-2.2	34	0.2	-0.45	19	99*
Cc1cc(C)cc(N=c2c([N+](=O)[O-])nn(-c3ccc(Cl)cc3)n2O)c1	-1.2	36	0.41	x	36	95*
COCCNC(=O)CCn1c(=O)oc2ccccc21	0.26	50	x	x	-43	70*
O=C(N/N=C\c1cc(Cl)ccc1O)c1ccc(S(=O)(=O)N2CCCCC2)cc1	0.074	11	0.57	-0.63	44	98*
CCOc1ccccc1CNC(=O)c1ccc(Sc2ccc(Cl)cc2)c(NC(C)=O)c1	-0.31	65*	-0.059	0.27	-44	85*
COc1cc(CNCc2ccccn2)ccc1OCc1ccccc1Cl	-0.83	-3	0.022	-0.76	x	94*
Cc1cc(N2CCN(C)CC2)nc2ccc(NC(=S)NC3CC3)cc12	-0.28	6	-1.1	1.5	x	22
SMILES	ROMK mod	WT yeast gro inh	Cl transport mod	Insulin prom up	Insulin prom inh	L major viab
COc1cc(CC(=O)O)ccc1OCc1ccccc1	x	x	1.1	-0.13	x	x
COc1ccc(NC(=O)c2c(N)no[n+]2[O-])cc1	0.44	-10	0.21	-0.39	67	28
Cc1ccccc1N1CCN(C2=NC(=O)/C(=C\c3cccs3)S2)CC1	0.46	64*	-0.09	0.64	-7	21
CS(=O)(=O)N1CCN(c2ncccn2)CC1	x	-1	-0.0076	x	83*	-6
COc1ccc2nc(SCC(=O)Nc3ccccc3OC)[nH]c2c1	x	x	-0.93	0.13	x	x
CC(C)NS(=O)(=O)c1ccc(OCC(=O)Nc2ccc3c(c2)OCO3)cc1	-0.15	-3	0.77	x	29	1
Cc1ccc(C(=O)CNc2ccc(Cl)cc2)cc1	-0.06	6	0.19	-0.32	-33	6
O=C(O)CCC(=O)Nc1ccc(Cc2ccc(NC(=O)CCC(=O)O)c(O)c2)cc1O	0.58	8	-0.063	1.6	31	-6

Bioassay records: PubChem BioAssay, several laboratories
